# Experimental data: PubChem BioAssay (NCATS)
# Values without a mark were called inactive. Results filed as inconclusive are left out. Entries that show only a call come without a potency. Activity calls are given as the source filed them. Unless noted, the call rests on the fitted dose curve; in most records, active means well fitted curve in the direction sought with a large enough effect; inconclusive means small, poorly fitted or top-dose-only effect, or another doubt; inactive means no such curve, though single readings can be large; an effect the other way counts as inactive or inconclusive.
# Assays:
# [1] = biological target: Rap guanine nucleotide exchange factor 4 (Homo sapiens) (UniProt Q8WZA2); assay: Confirmatory qHTS for agonist of cAMP-regulated guanine nucleotide exchange factor 4 (EPAC2) (AID 1645884);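 further: nucleotide exchange releases bodipy-GDP from Rap1 and this lowers its fluorescence; nearly all actives have a fitted effect of over 65% in size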; further: potency means the concentration at half of the fitted maximal effect
# Chain of Rap guanine nucleotide exchange factor 4 (Homo sapiens) (Q8WZA2 whole entry, looked up): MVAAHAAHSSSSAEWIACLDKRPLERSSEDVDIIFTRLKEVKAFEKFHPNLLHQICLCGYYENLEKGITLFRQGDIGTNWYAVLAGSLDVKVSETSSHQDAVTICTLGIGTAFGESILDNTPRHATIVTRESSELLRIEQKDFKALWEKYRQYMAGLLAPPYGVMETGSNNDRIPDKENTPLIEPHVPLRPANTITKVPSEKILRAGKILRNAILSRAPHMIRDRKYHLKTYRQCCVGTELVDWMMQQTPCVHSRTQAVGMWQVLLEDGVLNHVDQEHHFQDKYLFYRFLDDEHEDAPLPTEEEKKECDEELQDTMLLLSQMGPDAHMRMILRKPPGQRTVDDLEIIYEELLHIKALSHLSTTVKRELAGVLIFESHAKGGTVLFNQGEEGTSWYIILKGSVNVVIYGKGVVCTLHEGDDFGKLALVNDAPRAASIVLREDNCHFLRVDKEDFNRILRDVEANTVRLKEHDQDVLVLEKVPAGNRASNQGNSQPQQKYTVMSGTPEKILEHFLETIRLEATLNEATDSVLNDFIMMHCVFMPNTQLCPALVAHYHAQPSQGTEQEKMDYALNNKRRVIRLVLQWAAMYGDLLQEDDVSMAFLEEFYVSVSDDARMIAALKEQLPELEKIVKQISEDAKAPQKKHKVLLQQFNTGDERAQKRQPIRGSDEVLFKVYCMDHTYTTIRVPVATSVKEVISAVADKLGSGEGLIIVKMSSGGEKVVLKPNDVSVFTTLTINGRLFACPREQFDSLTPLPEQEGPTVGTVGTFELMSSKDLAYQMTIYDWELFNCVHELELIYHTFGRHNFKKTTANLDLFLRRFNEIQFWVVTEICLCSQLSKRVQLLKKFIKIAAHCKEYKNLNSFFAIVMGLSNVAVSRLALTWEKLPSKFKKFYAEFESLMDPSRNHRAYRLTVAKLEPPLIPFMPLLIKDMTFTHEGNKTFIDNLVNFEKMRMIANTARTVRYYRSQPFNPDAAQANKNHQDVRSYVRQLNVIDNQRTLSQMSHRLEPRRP
# [2] = biological target: Rap guanine nucleotide exchange factor 4 (Homo sapiens) (UniProt Q8WZA2); assay: Confirmatory qHTS for antagonist of cAMP-regulated guanine nucleotide exchange factor 4 (EPAC2) (AID 1645885); further: nearly all actives have a fitted effect of over 25% in size; further: potency means the concentration at half of the fitted maximal effect
# [3] = biological target: Rap guanine nucleotide exchange factor 3 (Homo sapiens) (UniProt O95398); assay: Counterscreen qHTS for antagonist of cAMP-regulated guanine nucleotide exchange factor 3 (EPAC1) (AID 1645888);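 further: fluorescence loss as bound BODIPY-GDP is released from Rap1B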
# Chain of Rap guanine nucleotide exchange factor 3 (Homo sapiens) (O95398 whole entry, looked up): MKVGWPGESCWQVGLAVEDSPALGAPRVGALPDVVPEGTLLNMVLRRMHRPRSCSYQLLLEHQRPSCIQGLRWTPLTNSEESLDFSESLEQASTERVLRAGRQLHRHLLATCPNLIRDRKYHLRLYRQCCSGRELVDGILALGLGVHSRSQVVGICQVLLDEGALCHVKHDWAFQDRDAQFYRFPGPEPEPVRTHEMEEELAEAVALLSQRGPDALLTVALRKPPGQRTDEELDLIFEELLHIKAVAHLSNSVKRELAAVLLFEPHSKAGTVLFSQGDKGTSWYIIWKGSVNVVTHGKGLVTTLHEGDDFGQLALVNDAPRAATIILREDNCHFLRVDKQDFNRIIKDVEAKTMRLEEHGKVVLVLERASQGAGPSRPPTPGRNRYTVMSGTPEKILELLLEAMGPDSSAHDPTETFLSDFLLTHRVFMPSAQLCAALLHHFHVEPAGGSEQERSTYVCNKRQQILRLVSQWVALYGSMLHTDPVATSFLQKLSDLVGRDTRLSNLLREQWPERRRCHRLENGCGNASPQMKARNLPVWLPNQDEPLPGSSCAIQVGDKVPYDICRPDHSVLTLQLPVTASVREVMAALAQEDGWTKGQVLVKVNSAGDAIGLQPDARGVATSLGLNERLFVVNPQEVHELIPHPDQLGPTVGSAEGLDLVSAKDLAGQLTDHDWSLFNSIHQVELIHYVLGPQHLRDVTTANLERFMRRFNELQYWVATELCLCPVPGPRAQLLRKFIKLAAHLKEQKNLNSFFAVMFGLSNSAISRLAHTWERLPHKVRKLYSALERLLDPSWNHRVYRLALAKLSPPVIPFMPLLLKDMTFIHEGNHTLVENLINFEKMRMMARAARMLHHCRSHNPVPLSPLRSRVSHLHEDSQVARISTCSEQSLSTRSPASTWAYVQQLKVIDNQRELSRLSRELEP
# Method in brief: (§1)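 Rap1B-BODIPY-GDP 250 nM + GDP 50 uM; cpds 7-pt, final 9.74 nM–152 uM (activator mode) or from 7.32 nM upwards (inhibitor mode); RT; FI 480/540 nm at 5 and 30 min, then ± cAMP, reread.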
# [4] = biological target: Rap guanine nucleotide exchange factor 3 (Homo sapiens) (UniProt O95398); assay: Counterscreen qHTS for agonist of cAMP-regulated guanine nucleotide exchange factor 3 (EPAC1) (AID 1645889); further: nearly all actives have a fitted effect of over 40% in size
# Method in brief: as §1
# [5] = biological target: Tumor susceptibility gene 101 protein (Homo sapiens) (UniProt Q99816); assay: qHTS Assay for Iinhibitors of HIV-1 Budding by Blocking the Interaction of PTAP/TSG101: Hit Validation (AID 651600); further: nearly all actives have a fitted effect of over 70% in size
# Method in brief: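 Measuring PTAP–Tsg101 interaction by FP: protein at 10 uM and fluorescent peptide at 50 nM (final), buffer 10 mM HEPES pH 7.5 with 0.15 M NaCl, 3 mM EDTA, 0.1 mM TCEP, 0.01% Tween 20; 20 min incubation, r.t.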
# [6] = biological target: Tyrosyl-DNA phosphodiesterase 1 (Homo sapiens) (UniProt Q9NUW8); assay: Confirmation Assay for Inhibitors of Tyrosyl-DNA Phosphodiesterase (TDP1) (AID 489007); settings: recombinant human TDP1 enzymatic activity, dose-response; further: potency means the concentration at half of the fitted maximal effect; nearly all actives have a fitted effect of over 40% in size
# Method in brief: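 Loss of AlphaScreen signal reports Tdp1 cleavage of a dual-labelled DNA substrate. Conditions: 1 nM E. coli-derived enzyme, 15 nM substrate, 15 min compound preincubation, 5 min reaction, 10 min bead incubation, all at room temperature.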
# [7] = biological target: Cytochrome P450 1A2 (Homo sapiens) (UniProt P05177); assay: p450-cyp1a2 (AID 410; calls by dose curve; further: potency means the concentration at half of the fitted maximal effect)
# Method in brief: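 Read-out is luminescence from luciferin produced by CYP1A2 demethylation of Luciferin-ME (100uM, at Km). Detection reagent stopped the 60 min NADPH-dependent reaction; signals were normalized to 57 uM furafylline.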
# [8] = biological target: Glucocorticoid receptor (Homo sapiens) (UniProt P04150); assay: GR-GFP Redistribution (AID 450;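 active means compounds whose dose series gives a full or clear partial fitted curve of increased nuclear translocation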; further: potency means the concentration at half of the fitted maximal effect); settings: U2OS GR-GFP nuclear translocation, laser cytometry, 2 h
# Chain of Glucocorticoid receptor (Homo sapiens) (P04150 whole entry, looked up, the tested form may be a part): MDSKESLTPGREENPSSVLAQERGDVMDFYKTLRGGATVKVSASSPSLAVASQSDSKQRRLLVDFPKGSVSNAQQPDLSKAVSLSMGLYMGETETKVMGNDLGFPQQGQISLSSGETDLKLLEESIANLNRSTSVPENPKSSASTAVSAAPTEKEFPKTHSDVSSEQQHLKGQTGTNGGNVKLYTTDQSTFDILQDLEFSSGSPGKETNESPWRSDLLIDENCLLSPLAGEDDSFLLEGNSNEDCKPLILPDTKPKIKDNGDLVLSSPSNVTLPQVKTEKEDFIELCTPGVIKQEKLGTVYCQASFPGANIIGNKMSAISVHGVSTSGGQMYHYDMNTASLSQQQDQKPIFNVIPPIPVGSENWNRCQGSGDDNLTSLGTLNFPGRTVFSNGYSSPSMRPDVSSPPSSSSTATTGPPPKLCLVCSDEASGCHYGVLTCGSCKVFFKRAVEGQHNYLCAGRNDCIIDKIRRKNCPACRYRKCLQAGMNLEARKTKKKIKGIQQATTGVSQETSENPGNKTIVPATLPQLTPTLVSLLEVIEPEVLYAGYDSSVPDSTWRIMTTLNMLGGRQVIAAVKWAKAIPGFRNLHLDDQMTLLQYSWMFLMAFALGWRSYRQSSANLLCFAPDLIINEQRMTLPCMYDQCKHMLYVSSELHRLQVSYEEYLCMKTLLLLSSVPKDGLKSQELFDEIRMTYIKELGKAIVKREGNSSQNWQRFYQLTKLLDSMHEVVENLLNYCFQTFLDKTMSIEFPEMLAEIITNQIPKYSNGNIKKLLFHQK
# [9] = biological target: Glucocorticoid receptor (Homo sapiens) (UniProt P04150); assay: GR-EFC Redistribution (AID 451; calls by dose curve; further: potency means the concentration at half of the fitted maximal effect); settings: CHO-K1 GR-EFC translocation, beta-gal luminescence, 2 h
# Method in brief: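 Translocation of GR-ED fusion to nuclear EA restores b-gal, read by luminescence after 1 h room-temperature detection. Engineered CHO-K1 biosensor cells, 1,000/well, exposed 2 h at 37 C to titrations up to 46 uM final.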
# [10] = biological target: Mitogen-activated protein kinase 10 (Mus musculus) (UniProt Q61831); assay: JNK3 AlphaScreen Assay (AID 530; active means well fitted curve in either direction with a large enough effect, not every such curve was filed as active;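 further: kinase came from lysate of stimulated human HepG2 cells; signal reports phosphorylation of biotinylated GST-cJun 1-79 at Ser73 with 10 µM ATP; series mostly up to about 57 µM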)
# Method in brief: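 Kinase buffer: 20 mM Tris-HCl pH 7.6, 10 mM MgCl2, 1 mM DTT, 0.1 mM Na3VO4, 0.01% Tween-20; ATP 10 uM. Substrate biotin-GST-cJun(1-79), enzyme from activated HepG2 lysates. Detection by Ser73 phospho-antibody AlphaScreen.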
# [11] = biological target: 3',5'-cyclic-AMP phosphodiesterase 4B (Homo sapiens) (UniProt Q07343); assay: qHTS Assay for Inhibitors of PDE-IV (AID 607; active means well fitted activation curve with a large enough effect in the main read-out, with a control signal flat, not every such curve was filed as active)
# Chain of 3',5'-cyclic-AMP phosphodiesterase 4B (Homo sapiens) (Q07343 whole entry, looked up): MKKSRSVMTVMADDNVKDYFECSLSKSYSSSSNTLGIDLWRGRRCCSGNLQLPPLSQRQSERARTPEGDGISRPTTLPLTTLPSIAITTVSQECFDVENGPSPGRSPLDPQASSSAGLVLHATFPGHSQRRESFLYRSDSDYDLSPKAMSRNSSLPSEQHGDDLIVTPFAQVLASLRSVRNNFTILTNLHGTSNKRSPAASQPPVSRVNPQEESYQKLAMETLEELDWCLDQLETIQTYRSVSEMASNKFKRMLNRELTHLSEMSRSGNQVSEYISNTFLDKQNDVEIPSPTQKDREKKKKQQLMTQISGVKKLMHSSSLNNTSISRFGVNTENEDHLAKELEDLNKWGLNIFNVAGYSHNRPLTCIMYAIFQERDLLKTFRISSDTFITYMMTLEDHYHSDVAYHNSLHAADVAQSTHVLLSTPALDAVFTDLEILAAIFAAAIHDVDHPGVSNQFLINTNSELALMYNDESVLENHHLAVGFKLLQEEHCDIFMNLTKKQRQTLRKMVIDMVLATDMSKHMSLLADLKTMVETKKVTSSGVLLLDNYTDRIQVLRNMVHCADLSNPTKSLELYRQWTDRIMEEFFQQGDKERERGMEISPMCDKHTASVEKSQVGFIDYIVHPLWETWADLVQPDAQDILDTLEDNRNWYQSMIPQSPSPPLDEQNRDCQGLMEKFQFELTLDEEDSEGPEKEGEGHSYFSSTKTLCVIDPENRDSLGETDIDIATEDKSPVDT
# Method in brief: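 Live HEK293 cells with a modified cyclic nucleotide-gated (CNG) channel report intracellular cAMP via membrane-potential dye fluorescence (ex 535/em 590 nm). Endogenous PDE-IV was targeted. Compounds were tested at up to 22.9 uM final; RO 20-1724 100 uM served as control.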
# [12] = biological target: Cytochrome P450 3A4 (Homo sapiens) (UniProt P08684); assay: qHTS Assay for Activators of Cytochrome P450 3A4 (AID 885); further: nearly all actives have a fitted effect of over 65% in size
# Method in brief: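 Using 20nM recombinant human CYP3A4 in potassium phosphate (200mM), substrate Luciferin-PPXE at 25uM, luminescent luciferin detection followed a 60-min RT NADPH reaction; data scaled to 57 uM ketoconazole.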
# [13] = biological target: Cytochrome P450 2D6 (Homo sapiens) (UniProt P10635); assay: qHTS Assay for Inhibitors and Substrates of Cytochrome P450 2D6 (AID 891);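 further: luciferin methyl ether substrate demethylated by CYP2D6 with NADPH regeneration; nearly all actives have a fitted effect of over 60% in size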
# Chain of Cytochrome P450 2D6 (Homo sapiens) (P10635 whole entry, looked up): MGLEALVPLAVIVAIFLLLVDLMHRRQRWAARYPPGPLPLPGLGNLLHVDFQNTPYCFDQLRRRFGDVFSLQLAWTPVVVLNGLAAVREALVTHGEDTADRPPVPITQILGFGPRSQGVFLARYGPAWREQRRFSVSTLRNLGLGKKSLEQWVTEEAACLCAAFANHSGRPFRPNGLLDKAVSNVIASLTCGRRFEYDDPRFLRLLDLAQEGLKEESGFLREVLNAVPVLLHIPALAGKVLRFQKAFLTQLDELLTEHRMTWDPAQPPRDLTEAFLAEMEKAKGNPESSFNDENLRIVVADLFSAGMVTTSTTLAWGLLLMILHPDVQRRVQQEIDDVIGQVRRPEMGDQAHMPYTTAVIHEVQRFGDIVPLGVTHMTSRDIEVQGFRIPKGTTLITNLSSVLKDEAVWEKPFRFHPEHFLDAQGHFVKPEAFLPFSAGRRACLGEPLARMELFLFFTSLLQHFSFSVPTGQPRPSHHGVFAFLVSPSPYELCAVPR
# Method in brief: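 Luminescent read-out of luciferin formed by 5 nM human CYP2D6 demethylating 30 uM Luciferin-ME EGE (Km level) over 60 min at room temperature after NADPH regeneration addition. Data normalized to full inhibition by 1.43 uM quinidine.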
# [14] = biological target: Cytochrome P450 2C19 (Homo sapiens) (UniProt P33261); assay: qHTS Assay for Inhibitors and Substrates of Cytochrome P450 2C19 (AID 899); further: nearly all actives have a fitted effect of over 60% in size
# Chain of Cytochrome P450 2C19 (Homo sapiens) (P33261 whole entry, looked up): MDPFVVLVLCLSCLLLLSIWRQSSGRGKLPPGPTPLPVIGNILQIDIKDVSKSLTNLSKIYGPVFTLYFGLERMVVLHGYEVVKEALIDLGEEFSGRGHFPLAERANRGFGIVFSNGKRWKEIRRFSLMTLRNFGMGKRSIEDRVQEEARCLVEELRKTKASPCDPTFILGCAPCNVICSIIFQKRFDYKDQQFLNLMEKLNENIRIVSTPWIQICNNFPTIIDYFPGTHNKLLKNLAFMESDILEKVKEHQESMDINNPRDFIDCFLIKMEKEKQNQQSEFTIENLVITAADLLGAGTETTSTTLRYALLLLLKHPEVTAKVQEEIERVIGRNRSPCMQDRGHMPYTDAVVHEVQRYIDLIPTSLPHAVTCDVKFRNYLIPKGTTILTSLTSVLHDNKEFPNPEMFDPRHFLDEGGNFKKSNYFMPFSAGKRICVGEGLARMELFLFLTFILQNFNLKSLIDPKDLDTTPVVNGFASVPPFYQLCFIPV
# Method in brief: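 Reactions contain 5nM enzyme, 10uM Luciferin-H EGE (KM) and 50mM KPO4; compound preincubates 10 min at 37C, NADPH regeneration starts turnover for 60 min. Luminescence after detection reagent gives activity.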
# [15] = biological target: DNA dC->dU-editing enzyme APOBEC-3G (Homo sapiens) (UniProt Q9HC16); assay: qHTS for inhibitors of Vif-A3G interactions: Validation (AID 588379)
# Chain of DNA dC->dU-editing enzyme APOBEC-3G (Homo sapiens) (Q9HC16 whole entry, looked up): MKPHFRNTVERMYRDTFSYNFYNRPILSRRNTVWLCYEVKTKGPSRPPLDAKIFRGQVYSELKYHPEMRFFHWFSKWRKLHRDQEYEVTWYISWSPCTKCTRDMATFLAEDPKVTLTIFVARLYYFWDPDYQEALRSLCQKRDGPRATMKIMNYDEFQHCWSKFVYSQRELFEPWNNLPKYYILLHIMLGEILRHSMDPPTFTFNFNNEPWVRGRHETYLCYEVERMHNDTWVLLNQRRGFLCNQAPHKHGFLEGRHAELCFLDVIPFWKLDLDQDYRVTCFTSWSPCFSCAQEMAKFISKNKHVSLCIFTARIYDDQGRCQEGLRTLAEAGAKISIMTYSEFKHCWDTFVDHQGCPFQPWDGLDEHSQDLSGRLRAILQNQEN
# Method in brief: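 Yellow fluorescence (Ex 488, Em 500-530) of Vif-coexpressing HeLa A3G-eYFP cells, scanned by Acumen cytometer, reports blocked A3G degradation. Cells plated at 700/well overnight at 37 deg C before compound addition, then a further overnight compound incubation at 37 deg C.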
smiles,measurement,setting,value
O=C1c2cccc3c(N4CCCCC4)ccc(c23)C(=O)N1c1ccc(O)cc1,Potency,[1],112 µM (active)
same,Potency,[2],inactive
same,Potency,[3],inactive
same,Potency,[4],inactive
CCOC(=O)[C@H]1[C@H]2COc3ccc(C)cc3[C@@H]2N2C(=O)c3ccc(C)cc3NC(=O)[C@@]12C,Potency,[1],112 µM (active)
same,Potency,[3],inactive
CC(=O)N1CCc2nc3sc(C(=O)c4ccc(F)cc4)c(N)c3c(C(F)(F)F)c2C1,Potency,[5],inactive
same,Potency,[1],inactive
same,Potency,[2],inactive
same,Potency,[3],inactive
CCOC(=O)c1ccc(/C=C2/C=C(c3ccccc3)N(c3ccc(Cl)c(C(=O)O)c3)C2=O)cc1,Potency,[1],100 µM (active)
same,Potency,[3],inactive
S=c1[nH]nc(-c2cc(-c3ccccc3)n[nH]2)n1/N=C/c1ccc(Cl)c(Cl)c1,activation,[1],"2.21% [at 17.1 µM, percent relative to cAMP agonist control]"
same,Potency,[2],inactive
same,"activity change, negative = inhibition",[3],-11.9% [at 30.8 µM]
same,activation,[4],18.4% [at 30.8 µM]
CNc1ccc(/C=C(\CCC(=O)O)c2nc3ccccc3s2)cc1[N+](=O)[O-],activation,[1],"0% [at 17.1 µM, percent relative to cAMP agonist control]"
same,Potency,[2],inactive
same,"activity change, negative = inhibition",[3],-16.8% [at 30.8 µM]
same,activation,[4],19.8% [at 30.8 µM]
Cc1ccc(NS(=O)(=O)c2cccc3cccnc23)c(Cl)c1,Potency,[1],inactive
same,Potency,[2],inactive
same,Potency,[3],inactive
same,Potency,[4],inactive
COc1cc2ccccc2cc1C(=O)NC(=S)Nc1cccc(C(=O)O)c1,activation,[1],"3.08% [at 17.1 µM, percent relative to cAMP agonist control]"
same,Potency,[2],inactive
same,"activity change, negative = inhibition",[3],-9.48% [at 30.8 µM]
same,activation,[4],7.44% [at 30.8 µM]
N#Cc1ccc(CSc2nc(N)cc(N)n2)cc1,Potency,[1],112 µM (active)
same,Potency,[3],inactive
same,Potency,[4],inactive
CC1(C)CC2CC(C)(CN2C(=O)c2cc(-c3ccccc3O)on2)C1 (stereo not given),activation,[1],"10.5% [at 17.1 µM, percent relative to cAMP agonist control]"
same,Potency,[2],inactive
same,"activity change, negative = inhibition",[3],5.82% [at 30.8 µM]
same,activation,[4],17.1% [at 30.8 µM]
COc1cccc(/C=N/Nc2ccc(S(=O)(=O)Nc3ccccc3C(=O)O)cc2[N+](=O)[O-])c1O,activation,[1],"3.64% [at 17.1 µM, percent relative to cAMP agonist control]"
same,Potency,[2],inactive
same,"activity change, negative = inhibition",[3],-5.08% [at 30.8 µM]
same,activation,[4],20% [at 30.8 µM]
COC(=O)c1cc(NC(=O)c2ccccc2)c(=O)oc1C/C=N\OCc1ccc(Cl)cc1Cl,activation,[1],"-1.43% [at 17.1 µM, percent relative to cAMP agonist control]"
same,Potency,[2],inactive
same,"activity change, negative = inhibition",[3],-10.8% [at 30.8 µM]
same,activation,[4],26% [at 30.8 µM]
COc1ccc(CCn2c(O)cc3nn(-c4nc5ccccc5s4)c(=O)c-3c2C)cc1,Potency,[1],inactive
same,Potency,[2],inactive
same,Potency,[3],inactive
same,Potency,[4],inactive
COc1cc(/C=C2\CCn3c2nc2cc(C(=O)O)ccc2c3=O)ccc1OC(F)F,Potency,[1],inactive
same,Potency,[2],inactive
same,Potency,[3],inactive
same,Potency,[4],inactive
Cc1c(CCC(=O)O)c(=O)oc2cc(OCc3ccccc3Br)ccc12,Potency,[1],inactive
same,Potency,[2],84.9 µM (active)
same,Potency,[3],inactive
same,Potency,[4],inactive
Cn1c(SCC(=O)Nc2cccc(C(=O)O)c2)nnc1-c1cc2cc(Br)ccc2o1,Potency,[1],inactive
same,Potency,[2],inactive
same,Potency,[3],inactive
same,Potency,[4],inactive
O=C(O)c1ccc(Nc2nc(-c3cc4ccccc4oc3=O)cs2)cc1O,Potency,[6],63.1 µM (active)
same,Potency,[1],inactive
same,Potency,[2],inactive
same,Potency,[3],inactive
O=C(O)CC/C(=C\c1cccc(NC(=O)c2ccccc2Cl)c1)c1nc2ccccc2s1,Potency,[1],inactive
same,Potency,[2],inactive
same,Potency,[3],inactive
same,Potency,[4],inactive
NC(N)=N/N=C/c1ccc(OCc2ccc(Cl)cc2Cl)cc1,activation,[1],"3.24% [at 17.1 µM, percent relative to cAMP agonist control]"
same,Potency,[2],inactive
same,"activity change, negative = inhibition",[3],10.5% [at 30.8 µM]
same,activation,[4],27.4% [at 30.8 µM]
CCc1ccc(N=C2NC(=O)/C(=C/c3ccc(OCC(=O)O)cc3)S2)cc1,activation,[1],"8.62% [at 17.1 µM, percent relative to cAMP agonist control]"
same,Potency,[2],inactive
same,"activity change, negative = inhibition",[3],-19.4% [at 30.8 µM]
same,activation,[4],14.2% [at 30.8 µM]
Cc1cccc(C)c1NC(=O)CN1C(=O)S/C(=C\c2cccn2-c2cccc(C(=O)O)c2)C1=O,Potency,[1],100 µM (active)
same,Potency,[3],inactive
same,Potency,[4],inactive
COc1cc2cc(Oc3ccc4ccc(=O)oc4c3)c(=O)oc2cc1O,Potency,[7],2 µM (active)
same,Potency,[8],> 46 µM
same,Potency,[9],> 46 µM
same,Potency,[10],inactive
same,Potency,[11],inactive
same,outcome,[12],inactive
same,Potency,[13],inactive
same,Potency,[14],inactive
same,outcome,[15],inactive
same,activation,[1],"1.41% [at 17.1 µM, percent relative to cAMP agonist control]"
same,Potency,[2],inactive
same,"activity change, negative = inhibition",[3],-3.83% [at 30.8 µM]
